In PubChem BioAssay AID1159568 (Broad Institute, 2015):
Entries with a potency or affinity are not part of this list. Records with an inconclusive call do not appear. The source made the active and inactive calls.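 Rule for the calls: active = signal loss with an EC50 at or below twice the highest valid dose for that sample; inconclusive = flat curve with 30 to 70% inhibition, or poor fit; inactive = the rest.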

experiment: P. falciparum Dd2 growth inhibitors, dose response, SYBR Green, dry powder samples, set 9 (AID 1159568); settings: P. falciparum Dd2 in erythrocytes, 72 h; series mostly up to 19.5 µM

outcome, inactive:
COc1ccc(CNC(=O)C[C@H]2CC[C@@H](NC(=O)CN(C)C)[C@H](CO)O2)cc1, CC(C)[C@@H]1COCc2cnnn2CCC[C@H](C)C(=O)N1, COCC(=O)N1C[C@H](C)[C@@H](OC)CN(C)C(=O)c2ccc(NC(=O)Nc3cccc(F)c3)cc2OC[C@@H]1C, Cc1noc(C)c1S(=O)(=O)N(C)C[C@H]1OCc2cn(nn2)CCCC(=O)N([C@@H](C)CO)C[C@@H]1C, O=C(NCc1ccc2c(c1)OCO2)[C@@H]1[C@@H](CO)[C@@H]2Cn3c(cccc3=O)[C@H]1N2Cc1cncnc1, COc1ccc(NC(=O)N(C)C[C@H]2Oc3ccc(NC(=O)CCN4CCOCC4)cc3C(=O)N([C@H](C)CO)C[C@@H]2C)cc1, COc1cccc(NC(=O)N[C@@H]2CC[C@H](CC(=O)N3CCN(C)CC3)O[C@@H]2CO)c1, C[C@H]1CN([C@@H](C)CO)C(=O)CCCn2cc(nn2)CO[C@H]1CN(C)C(=O)Nc1cccc2ccccc12
